PubChem BioAssay AID1159580 (chemical genetic matrix, 2015)
“And” between values parts separate entries of the source, which are not always exact repeats. Equal values may be shown once. Hit rate of the full screen: of about 5,500 compounds, about 2,000 (36%) were called active. Another 18% or so got no clear call; they are omitted. No stated cut-off is given here; in the data, active means normalized growth mostly below about 0.91 (no sharp cut-off); inconclusive means no clear call, values can overlap the other calls; inactive means mostly above about 0.92. Some of the results follow.

Assay: chemical genetic growth profiling, strain panel (AID 1159580);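 further: tested at 20 µM; growth read once vehicle control cultures reached saturation at 30 °C; 1 = growth at the plate median or of vehicle wells; lower values mean less growth of the strain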
Conditions: S. cerevisiae deletion strains, growth OD

Measured: normalized growth

CC(=O)O[C@H]1CC[C@@]2(C)C(C[C@@H](OC(C)=O)[C@]3(C)C2CC[C@@]2(C)[C@H](c4ccoc4)OC(=O)[C@H]4O[C@]423)C1(C)C (some centres not stated)
inactive: locus YAL013W, strain DEP1, active compounds read low 0.993 | locus YAL021C, strain ccr4, active compounds read low 1.01 | locus YAL026C, strain drs2, active compounds read low 1 | locus YAL030W, strain snc1, active compounds read low 0.99 | locus YBL061C, strain skt5, active compounds read low 0.996 | locus YBR009C, strain hhf1, active compounds read low 0.987 | locus YBR021W, strain FUR4, active compounds read low 0.999 | locus YBR023C, strain chs3, active compounds read low 0.997 | locus YBR171W, strain sec66, active compounds read low 1 | locus YBR229C, strain ROT2, active compounds read low 1 | locus YBR231C, strain swc5, active compounds read low 1.01 | locus YBR279W, strain paf1, active compounds read low 1 | locus YCL011C, strain gbp2, active compounds read low 0.993 | locus YCL016C, strain dcc1, active compounds read low 1 | locus YCL029C, strain bik1, active compounds read low 1.01 | locus YCL061C, strain MRC1, active compounds read low 1 | locus YCL069W, strain vba3, active compounds read low 0.998 | locus YCR088W, strain abp1, active compounds read low 0.995 | locus YDL005C, strain med2, active compounds read low 0.996 | locus YDL035C, strain GPR1, active compounds read low 0.998 | locus YDL040C, strain nat1, active compounds read low 0.988 | locus YDL074C, strain BRE1, active compounds read low 1.04 | locus YDL101C, strain DUN1, active compounds read low 1.03 | locus YDL185W, strain tfp1, active compounds read low 1.01 | locus YDL192W, strain arf1, active compounds read low 0.992 | locus YDR001C, strain nth1, active compounds read low 0.99 | locus YDR069C, strain doa4, active compounds read low 0.991 | locus YDR101C, strain arx1, active compounds read low 1.01 | locus YDR137W, strain rgp1, active compounds read low 1.08 | locus YDR159W, strain sac3, active compounds read low 0.983 | locus YDR162C, strain NBP2, active compounds read low 1.02 | locus YDR195W, strain ref2 0.93 | locus YDR297W, strain sur2, active compounds read low 0.999 | locus YDR318W, strain mcm21, active compounds read low 1.01 | locus YDR334W, strain swr1, active compounds read low 0.985 | locus YDR335W, strain msn5, active compounds read low 0.999 | locus YDR388W, active compounds read low 1.01 | locus YDR392W, strain spt3, active compounds read low 0.914 | locus YDR502C, strain sam2, active compounds read low 1.03 | locus YEL003W, strain gim4, active compounds read low 0.991 | locus YEL037C, strain rad23, active compounds read low 0.988 | locus YEL061C, strain CIN8 (second series), active compounds read low 0.987 | locus YEL061C, strain CIN8, active compounds read low 1.01 | locus YER015W, strain faa2, active compounds read low 0.998 | locus YER016W, strain bim1, active compounds read low 0.999 | locus YER110C, active compounds read low 1.02 | locus YER111C, strain swi4, active compounds read low 0.983 | locus YER155C, strain BEM2 (second series), active compounds read low 0.988 | locus YER155C, strain BEM2, active compounds read low 1 | locus YER167W, strain BCK2, active compounds read low 0.993 | locus YFR010W, strain ubp6, active compounds read low 0.992 | locus YGL078C, strain dbp3, active compounds read low 1.02 | locus YGL086W, strain mad1, active compounds read low 1.01 | locus YGL167C, strain pmr1, active compounds read low 0.994 | locus YGL173C, strain kem1, active compounds read low 1 | locus YGL227W, strain vid30, active compounds read low 1 | locus YGL240W, strain doc1, active compounds read low 0.978 | locus YGL248W, strain PDE1, active compounds read low 1.02 | locus YGL253W, strain hxk2, active compounds read low 1 | locus YGR078C, strain PAC10, active compounds read low 1.02 | locus YGR135W, strain pre9, active compounds read low 1.06 | locus YGR229C, strain SMI1, active compounds read low 0.959 | locus YGR252W, strain gcn5, active compounds read low 1.1 | locus YHR013C, strain ard1, active compounds read low 0.981 | locus YHR027C, strain rpn1, active compounds read low 0.998 | locus YHR030C, strain SLT2, active compounds read low 1.05 | locus YHR079C, strain IRE1 (second series), active compounds read low 1.02 | locus YHR079C, strain IRE1, active compounds read low 1.04 | locus YHR094C, strain hxt1, active compounds read low 1.01 | locus YHR129C, strain ARP1, active compounds read low 1.01 | locus YHR142W, strain chs7, active compounds read low 1.03 | locus YHR200W, strain rpn10, active compounds read low 1.04 | locus YIL066C, strain RNR3, active compounds read low 0.999 | locus YIL073C, strain SPO22, active compounds read low 1.04 | locus YIL125W, strain kgd1, active compounds read low 1.01 | locus YIR030C, strain dcg1, active compounds read low 1 | locus YJL092W, strain hpr5, active compounds read low 0.998 | locus YJL095W, strain BCK1 (second series), active compounds read low 1 | locus YJL095W, strain BCK1, active compounds read low 1.07 and 1.04 | locus YJL115W, strain asf1, active compounds read low 0.997 | locus YJL129C, strain trk1, active compounds read low 0.987 | locus YJL134W, strain LCB3, active compounds read low 1.01 | locus YJL154C, strain vps35, active compounds read low 1 | locus YJL164C, strain tpk1, active compounds read low 0.995 | locus YJL166W, strain qcr8, active compounds read low 1 | locus YJL168C, strain set2, active compounds read low 1.01 | locus YJL187C, strain SWE1 (second series), active compounds read low 1.04
